Compound activity: PubChem BioAssay, National Center for Advancing Translational Sciences (NCATS)
Rab9 promoter act: activators of Rab9 promoter. Huh7 Rab9 promoter-luciferase reporter, luminescence, 24 h. Potency, µM (doses to about 9.22 µM), for inactives: at the highest dose activation, negative = inhibition, most hits filed as activators. 320,000 compounds, 2.8% hits. AID 485297; note: % of control where 0% means no effect; nearly all actives have a fitted effect of over 60% in size
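Quantitative HTS format; Huh7 Rab9-luciferase reporter cells (1500/well) receive compound 2 h post-plating, incubate 24 h at 37 °C, then get luciferase reagent for 10 min before luminescence reading.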
ELG1 genotox: genotoxicity induction in ELG1-luciferase HEK293T cells | HEK293T ELG1-luciferase reporter, luminescence, 16 h | Potency, µM (doses to about 46 µM), for the others: top-dose activity change, positive = activation, hits mostly activators | 330,000 compounds, 1.3% hits; note: % of control where 0% means no effect; nearly all actives have a fitted effect of over 60% in size
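16 hr compound incubation (37 °C, 5% CO2) of HEK293T cells carrying luciferase-tagged ELG1; luciferase then measured by ONE-Glo luminescence after 30 min at RT.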
FLuc modulator: inhibits or activates purified firefly luciferase, miR-21 counter-screen | P08659 | purified FLuc, Km substrates, luminescence inhibition | Potency, µM (highest dose often 57.5 µM), without a hit: top-dose activity change, negative = inhibition, actives largely listed as inhibitors | 360,000 compounds, 6.9% hits;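 note: plate controls were vehicle for no effect and reference inhibitor for full effect; nearly all actives have a fitted effect of over 55% in size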
Target sequence (P08659 whole entry, looked up): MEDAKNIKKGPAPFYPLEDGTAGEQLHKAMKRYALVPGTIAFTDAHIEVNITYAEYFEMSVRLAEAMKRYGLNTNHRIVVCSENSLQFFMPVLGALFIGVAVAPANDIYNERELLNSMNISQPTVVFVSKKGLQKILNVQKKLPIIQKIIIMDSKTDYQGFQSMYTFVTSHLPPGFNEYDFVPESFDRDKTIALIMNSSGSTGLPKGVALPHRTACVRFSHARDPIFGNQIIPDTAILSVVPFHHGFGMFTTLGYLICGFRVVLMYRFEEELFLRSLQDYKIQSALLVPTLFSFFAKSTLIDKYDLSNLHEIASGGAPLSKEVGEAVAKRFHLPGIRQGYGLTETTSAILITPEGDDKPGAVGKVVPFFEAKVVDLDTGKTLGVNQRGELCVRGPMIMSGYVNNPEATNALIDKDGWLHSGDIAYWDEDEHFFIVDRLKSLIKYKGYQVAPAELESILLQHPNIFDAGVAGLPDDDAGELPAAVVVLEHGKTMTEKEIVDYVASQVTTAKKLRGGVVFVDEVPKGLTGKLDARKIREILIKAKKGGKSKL
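Purified P. pyralis luciferase (10nM final) with 10uM D-luciferin and 10uM ATP (Km levels) in 50mM Tris acetate pH 7.5, 10mM Mg acetate, 0.01% Tween-20, 0.05% BSA; qHTS 6-point titration, ~60 µM downward; luminescence read.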
SMN2 splice enh: SMN2 splice variant enhancement; HEK293 SMN2-luciferase splicing reporter, luminescence, 30-36 h; 210,000 compounds, 2.8% hits; Potency, µM (doses to about 46.1 µM), without a hit: at the highest dose activity change, positive = activation, hits mostly activators; note: % of control where 0% means no effect; nearly all actives have a fitted effect of over 55% in size
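HEK293 cells carry an SMN2 minigene-luciferase reporter in which exon 7 inclusion puts luciferase in frame. Cells were seeded at 2000 cells/well, attached for 10-12 hours, then exposed to compounds for 30-36 hours at 37C before ONE-Glo luminescence.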
NPC1 promoter act: NPC1 promoter activation. Huh7 NPC1 promoter luciferase reporter, 24 h. Potency, µM (titrated, usually from 9.22 µM), inactives show at the highest dose activation, hits mostly activators. 320,000 compounds, 2.4% hits; note: % of control where 0% means no effect; nearly all actives have a fitted effect of over 60% in size
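Stable NPC1-promoter luciferase Huh7 line; cpd (DMSO) 24 h, 37 °C, 5% CO2; Amplite luciferase reagent 10 min RT; luminescence readout. qHTS format.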
ELG1 DNA repair: inhibitors of ELG1-dependent DNA repair in HEK293T cells. HEK293T ELG1-luciferase reporter, luminescence, 16 h; DNA damage induced by 5-fluorouridine. Potency, µM (top dose mostly 46.1 µM), for the others: at the highest dose activity change, negative = inhibition, usual class: inhibitors. 330,000 compounds, 2.3% hits. AID 504467; note: % is set by controls: 0 for no effect and ±100 for the full control effect; nearly all actives have a fitted effect of over 55% in size
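HEK293T cells expressing luciferase-tagged ELG1 (2,000/well) received 5-Fluorouridine plus compound or DMSO for 16 hr at 37 °C. Luciferase was read by ONE-Glo luminescence after 30 min at room temperature.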
Starred values were filed as active, the others as inactive; ? = inconclusive; . = no result shown; [ ] = dose if it differs, or a comment. Most compounds without a hit are left out; they make up all but 9.3% or so of the library. Calls come from the whole dose curve; as a rule, active = well fitted curve in the direction sought with a large enough effect; inconclusive = small, poorly fitted or top-dose-only effect, or another doubt; inactive = no such curve, though single readings can be large; an effect the other way counts as inactive or inconclusive. Potency is the fitted concentration of half-maximal effect.

SMILES | Rab9 promoter act | ELG1 genotox | FLuc modulator | SMN2 splice enh | NPC1 promoter act | ELG1 DNA repair
O=C(CCCOc1ccccc1)N1CCCCC1 | ? | 0.46µM* | 1.5µM* | 2.5µM* | 0.5µM* | ?
Cc1ccc(SCCC(=O)N2CCOCC2)cc1 | 23% | 8% | ? | ? | 26% | ?
O=C(CCN1C(=O)c2ccccc2C1=O)Nc1ccc(-c2cn3ccsc3n2)cc1 | 2.2µM* | ? | 2.7µM* | ? | ? | ?
CN(c1ccccc1)S(=O)(=O)c1cccc(C(=O)Nc2ccc(N3CCOCC3)cc2)c1 | -8% | -3% | -8% | . | -5% | 18µM*
O=C(COc1ccccc1)NCCSc1ccccc1 | 12% | 21µM* | 27µM* | 21% | ? | ?
CC/C=C/C(=O)N1CC2(CC(c3cccc(NC(=O)COc4ccc(Cl)cc4)c3)=NO2)C[C@H]1C(N)=O (stereo partly specified) | 0% | -11% | 12µM* | . | 5% | 16µM*
CN(C)c1ccc(C(=O)c2ccccc2)cc1 | 3.2µM* | 17% | 11µM* | 29% | ? | ?
COc1cccc(OC(=O)CSc2nnc(-c3ccccc3OC)o2)c1 | . | . | -5% | . | . | .
O=C(NCc1ccccc1)c1ccco1 | -4% | -2% | 3% | 9% | -1% | 1%
Cc1ccc(C2=CC(c3cccs3)n3nnnc3N2)cc1 (stereo unspecified) | ? | 3% | -26% | 15% | 5µM* | ?
Cc1csc(NC(=O)C2CCCO2)n1 (stereo unspecified) | -2% | 1% | 1% | ? | -1% | ?
Cc1ccccc1-n1nc2c(c1NC(=O)c1ccc3c(c1)OCO3)CS(=O)(=O)C2 | -1% | -1% | 1% | . | -1% | 4%
Brc1ccc(-c2csc(-c3ccncc3)n2)cc1 | ? | ? | 4.8µM* | ? | 25% | ?
CC1CCCN(S(=O)(=O)c2ccc(C(=O)Nc3ccccc3-c3nc4ccccc4[nH]3)cc2)C1 (stereo unspecified) | -7% | 2% | -1% | -5% | -5% | ?
Oc1[nH]c2ccccc2c1N=Nc1cccc(Cl)c1 | ? | ? | 5.4µM* | . | 30% | ?
COc1ccc(-c2oc3ncn4nc(-c5ccccc5O)nc4c3c2-c2ccc(OC)cc2)cc1 | . | . | -1% | 1% | . | .
CC(C)(C)c1ccc(-c2nc(N)nc(N)n2)cc1 | ? | ? | 2.1µM* | . | ? | ?
CC(C)(C)c1ccc(OCCC(=O)Nc2ccc(N3CCOCC3)cc2N2CCOCC2)cc1 | -5% | -8% | ? | . | 2% | 21µM*
O=C(CSc1nnc(-c2ccncc2)n1-c1ccccc1)Nc1ccc(F)cc1 | . | . | -1% | . | . | .
CCN(CC)C(=O)c1ccccc1NC(=O)c1cccc(S(=O)(=O)N(CC)CC)c1 | -4% | 0% | 1% | 0% | -7% | -21%
CN(C)/C=N/C(=S)Nc1ccc(Cl)cc1 | ? | ? | 13µM* | 11µM* | 30% | ?
O=C(N/N=C/c1cc2c(cc1Br)OCO2)c1ccccn1 | 1.3µM* | ? | 2.7µM* | . | 2.5µM* | ?
c1ccc(-c2nccc(-c3ccco3)n2)nc1 | -2% | 1% | -19% | 13% | 1% | ?
Cc1ccc(C(=O)Nc2ccc(-c3csc(C)n3)cc2)cc1 | ? | ? | ? | 140% | 2.2µM* | ?
COc1ccc(Cl)cc1C(=O)Nc1nc2ccccc2[nH]1 | ? | ? | 0.085µM* | . | ? | ?
SMILES | Rab9 promoter act | ELG1 genotox | FLuc modulator | SMN2 splice enh | NPC1 promoter act | ELG1 DNA repair
CCOC(=O)C(=CNc1cc(C)nn1-c1ccc(C)cc1)C(=O)OCC | -6% | -23% | 3% | ? | 0% | 13µM*
C/C(=N\Nc1nc2ccccc2[nH]1)c1ccc(N2CCOCC2)cc1 | ? | 10% | 1.1µM* | ? | 4µM* | ?
CCOc1ccc(S(=O)(=O)n2c([N+](=O)[O-])cnc2C)c(C)c1C | 11% | -2% | -4% | . | 5% | 13%
CC(=O)N1c2ccc(S(=O)(=O)N3CCC(C(=O)Nc4cccc(C)c4)CC3)cc2CC1C (stereo unspecified) | 0% | -2%[9.26 µM] | 2% | . | -6% | 29µM*
COc1ccc2nc(/C(C#N)=C\c3ccc(Oc4ccc([N+](=O)[O-])cn4)cc3)[nH]c2c1 | -9% | 7% | -27% | 3% | 0% | -17%
CCCOc1cccc(C(=O)Nc2ccc(Br)cc2F)c1 | ? | ? | 2.7µM* | 13µM* | ? | ?
O=C1ON=C(c2ccccc2)/C1=C/c1ccc(O)c(O)c1 | -8% | ? | ? | . | -7% | 19%
COc1cc(NC(=O)c2cc3ccccc3o2)c(OC)cc1Cl | 29% | 9% | 0% | -13% | 15% | 23%
c1ccc(-c2nc(CSc3nnc(-c4cccs4)o3)cs2)cc1 | -3% | 0% | -9% | 6% | 5% | 10%
Cn1c(SCC(=O)Nc2ccc3nc(SCC(=O)NC4CC4)sc3c2)nnc1-c1ccccc1 | -4% | 3% | -2% | -21% | -3% | ?
CCOC(=O)c1cc(-c2ccc(Cl)cc2)nc2c1c(C)nn2CCC#N | 1% | -2% | 4% | -31% | -2% | ?
COc1ccc(CNC(=O)C2CCCN(S(=O)(=O)c3cccc4nsnc34)C2)cc1 (stereo unspecified) | 0% | -5% | 3% | -23% | -4% | -2%
CN1C(=O)/C(=C/C=C2\SCCN2C)N(C)C1=S | 2.5µM* | 15µM* | 17µM* | ? | 3.2µM* | ?
COc1ccccc1/C=C/C(=O)NCc1ccccn1 | 7% | -1% | -9% | -12% | 2% | 12%
COc1cc(OC)cc(-c2n[nH]c(=S)n2-c2ccc3c(c2)OCO3)c1 | 2% | 4% | -16% | 14% | 0% | 9%
CCOc1ccc(-c2nnc3ccc(SCC(=O)Nc4nc5ccc(C)cc5s4)nn23)cc1 | -2% | -7% | 0% | -10% | -3% | 8.2µM*
N#C/C(=C\c1cccc(O)c1)c1nc2ccccc2o1 | -10% | 11% | 8.5µM* | . | -2% | 20%
CCc1ccc(NC2=NC(C(=O)c3ccccc3)CC(=O)N2)cc1 (stereo unspecified) | -5% | 2% | 0% | 0% | -1% | 19%
O=C(c1ccco1)N1CCN(S(=O)(=O)c2cccc(C(F)(F)F)c2)CC1 | 4% | 3% | 2% | -1% | 0% | 4%
